Source: PubChem
Sampled rows, rich in hits. Any-hit rate of the full collection: about 19%.
TDP1 cell CPT – qHTS for Inhibitors of human tyrosyl-DNA phosphodiesterase 1 (TDP1): qHTS in cells in presence of CPT. 420,000 compounds, 12% hits. Potency, µM (highest dose often 46.2 µM), actives largely listed as inhibitors. AID 686979, 2013. chicken DT40 Tdp1-/-;hTDP1 cells + 20 nM CPT, ATP luminescence, 48 h; further: nearly all actives have a fitted effect of over 55% in size
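Chicken DT40 Tdp1-/- cells stably complemented with human TDP1 were seeded at 400 cells/well in medium containing 20 nM camptothecin, exposed to pin-transferred compounds, and grown at 37 °C for at least 48 hr. Viability was read as ATP luminescence.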
HT1080NT lethal – qHTS for induction of synthetic lethality in tumor cells producing 2HG: qHTS for the HT-1080-NT fibrosarcoma cell line; HT-1080-NT fibrosarcoma viability, CellTiter-Glo ATP luminescence, 48 h; 360,000 compounds, 1.6% hits; Potency, µM (top dose mostly 46.1 µM), hits mostly cytotoxic;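 further: NT is the 2HG producing partner of a matched IDH1 knockdown line; nearly all actives have a fitted effect of over 55% in size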
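A 48-hour cytotoxicity screen used HT-1080-NT cells plated 2 hours before compound delivery. ATP-based CellTiter-Glo luminescence measured viability, normalized to DMSO and no-cell controls.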
HT1080 IDH1KD tx – qHTS for induction of synthetic lethality in tumor cells producing 2HG: qHTS for the HT-1080-IDH1KD cell line; 360,000 compounds, 2% hits; HT-1080 IDH1 knockdown viability, ATP luminescence, 48 h; Potency, µM (top dose mostly 46.1 µM), hits mostly cytotoxic
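After a 2 h attachment period, IDH1KD HT-1080 cells took pin-transferred compound for 48 h at 37 °C; ATP-based luminescence after 10 min room-temperature reagent incubation reported viability.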
TDP1 cell noCPT – qHTS for Inhibitors of human tyrosyl-DNA phosphodiesterase 1 (TDP1): qHTS in cells in absence of CPT | DT40 Tdp1-/- hTDP1 cells, no CPT, ATP luminescence, 48 h | Potency, µM (top dose mostly 46.2 µM), hits mostly inhibitors | 420,000 compounds, 15% hits; further: nearly all actives have a fitted effect of over 55% in size
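DT40 Tdp1-/-;hTDP1 cells, no CPT (DMSO vehicle only), 400 cells/well; compounds pin-transferred; ≥48 hr, 37 °C; CellTiter-Glo 30 min RT dark, luminescence read.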
IL-1B inflam inh – qHTS for Inhibitors of Inflammasome Signaling: IL-1-beta AlphaLISA Primary Screen | THP-1 LPS/ATP IL-1B secretion, AlphaLISA, 16 h; active compounds read low | activity change, % at 57.5 µM | 360,000 compounds, 4.7% hits | AID 743279, 2014; in the data active means activity change below about -50%; inconclusive means mostly about -30% to -49%
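Secreted IL-1B measured by AlphaLISA bead assay after 16 h compound exposure of THP-1 cells; compounds (final up to 57.5 uM) added 1 h before LPS (250 ng/mL) and ATP (1.25 mM) stimulation; lower signal means less secretion.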
Each line names hits and unclear results; the compound was inactive in the other large screens. Unless noted, the call rests on the fitted dose curve; in most records, active means well fitted curve in the direction sought with a large enough effect; inconclusive means small, poorly fitted or top-dose-only effect, or another doubt; inactive means no such curve, though single readings can be large; an effect the other way counts as inactive or inconclusive.

Cc1ccc(C(=O)NC(C)c2ccc3c(c2)OCO3)s1 (centres undefined)	TDP1 cell CPT 13µM, TDP1 cell noCPT 16µM
COc1ccc(CC(=O)NCCS(=O)(=O)N2CCN(c3ccccc3OC)CC2)cc1	TDP1 cell CPT 29.1µM, TDP1 cell noCPT inconclusive
NC1=NS(=O)(=O)NC1c1ccc(F)cc1 (centres undefined)	none
O=P(CCCO)(Cc1ccccc1)Cc1ccccc1	none
CC1=CC2=NC(=O)/C(=C\c3cc(C)n(-c4ccc(F)cc4)c3C)C(=N)N2O1	TDP1 cell CPT inconclusive, TDP1 cell noCPT inconclusive
OC(c1ccc2c(c1)CN(Cc1cccn1-c1cccnc1)CCO2)C1CCCCC1 (centres undefined)	TDP1 cell CPT inconclusive (no result: HT1080NT lethal, HT1080 IDH1KD tx, IL-1B inflam inh)
CCOC(=O)Cc1csc(SCC(=O)N2CCN(c3ccccc3)CC2)n1	none
Cc1ccc2cc(C)c(N3CCN(c4ccccn4)CC3)nc2c1	TDP1 cell CPT 18µM, TDP1 cell noCPT inconclusive, IL-1B inflam inh inconclusive
COc1ccccc1N1CCN(C(=O)C2CCCN(S(=O)(=O)c3ccc4c(c3)oc(=O)n4C)C2)CC1 (centres undefined)	TDP1 cell CPT 26µM, TDP1 cell noCPT 8.2µM
COC(=O)NC1CCC(NC(=O)OC)CC1 (centres undefined)	none
COc1cccc(N2CCN(C(=O)c3ccc(CS(=O)Cc4ccccc4Cl)o3)CC2)c1 (centres undefined)	TDP1 cell CPT inconclusive, TDP1 cell noCPT inconclusive
CCNC(=O)C1(C)CCCN(Cc2ccc3ccccc3c2Br)C1 (centres undefined)	TDP1 cell CPT inconclusive, HT1080NT lethal inconclusive, HT1080 IDH1KD tx inconclusive, TDP1 cell noCPT 18µM, IL-1B inflam inh inconclusive
CCc1ccc(-n2nc(C)c3c(C)cc(=O)n(CC(=O)NCc4ccc(C)cc4)c32)cc1	TDP1 cell noCPT inconclusive (no result: HT1080NT lethal, HT1080 IDH1KD tx, IL-1B inflam inh)
COc1ccc(C)cc1S(=O)(=O)N1CCCC(C(=O)N2CCN(c3ccccc3F)CC2)C1 (centres undefined)	TDP1 cell CPT inconclusive, TDP1 cell noCPT 23µM
COc1ccc2cc(CN(C(=O)Nc3ccccc3)C3CCCC3)c(=O)[nH]c2c1	TDP1 cell CPT inconclusive
C=CCOc1c(CNn2nnnc2N)cccc1OC	none
Cc1nc(N2CCN(C(=O)c3ccco3)CC2)c2c3c(sc2n1)CC(C)CC3 (centres undefined)	TDP1 cell CPT 21µM, HT1080 IDH1KD tx inconclusive, TDP1 cell noCPT 16µM
CC1=C(C(=O)OC2CCCC2)C(c2coc3ccccc3c2=O)C2=C(CCCC2=O)N1 (centres undefined)	TDP1 cell noCPT 0.41µM
Cc1ccc2[nH]nc(C(=O)N3CCCC(C(=O)c4ccc(Cl)cc4)C3)c2c1 (centres undefined)	TDP1 cell CPT inconclusive, TDP1 cell noCPT 16µM
CCO[C@H]1OC(C(=O)N2CCN(Cc3ccc4c(c3)OCO4)CC2)=C[C@@H](c2cn(C(C)=O)c3ccccc23)[C@@H]1CCCO	TDP1 cell CPT inconclusive, TDP1 cell noCPT inconclusive, IL-1B inflam inh inconclusive
C=CCOc1ccc(/C=C2\SC(N)=NC2=O)cc1OC	TDP1 cell CPT inconclusive
CCN(CC)CCN(C)C1CCC(c2ccccc2)CC1 (centres undefined)	TDP1 cell CPT 16µM, TDP1 cell noCPT 21µM
COc1ccc(C(=O)c2coc3ccc(O)c(CN4CCCC4)c23)cc1	TDP1 cell CPT inconclusive, TDP1 cell noCPT inconclusive
Cc1ccccc1OCC(=O)N(Cc1ccc(N(C)C)cc1)C1CCS(=O)(=O)C1 (centres undefined)	none
Cc1ccc2sc(N(CCN(C)C)C(=O)c3ccc(S(=O)(=O)N4CC(C)OC(C)C4)cc3)nc2c1C (centres undefined)	TDP1 cell CPT inconclusive, IL-1B inflam inh -65
Cc1[nH]n(-c2ccccc2)c(=O)c1/C=N/NC(=O)c1ccc(O)cc1O	TDP1 cell CPT inconclusive, HT1080NT lethal inconclusive, HT1080 IDH1KD tx 23.1µM, TDP1 cell noCPT 20.6µM
